Measured values as given in PubChem BioAssay AID1766 (National Center for Advancing Translational Sciences (NCATS), 2009).
Fewer than 10 of roughly 290,000 compounds were called active. Not shown: some 3% with an inconclusive outcome. The call rests on the fitted dose curve; in most records, active means well fitted curve in the direction sought with a large enough effect in the polarisation (not every such curve was filed as active); inconclusive means small, poorly fitted or top-dose-only effect, or effect the other way, or a change in a side signal; inactive means no such curve, though single readings can be large or run the other way; the % refers to the polarisation. A selection follows.

Assay: qHTS Assay for Inhibitors Targeting the Menin-MLL Interaction in MLL Related Leukemias: Competition With Fluorescein Labeled MLL-derived Peptide; further: % of control where 0% means no effect
Details: Fluorescence polarization, fluorescein-MLL peptide displacement from menin; series mostly up to 61.4 µM; FP activity change: at the top concentration
From the text: qHTS Assay for Inhibitors Targeting the Menin-MLL Interaction in MLL Related Leukemias NIH Chemical Genomics Center [NCGC] NIH Molecular Libraries Probe Centers Network [MLPCN] MLPCN Grant: MH084875-01A1 Assay Submitter (PI): Jolanta Grembecka, Tomasz Cierpicki, University of Virginia Translocations of the MLL (Mixed Lineage Leukemia) gene are frequently found in human leukemias affecting both children and adults. Fusion of MLL to one of more than 60 genes results in generation of oncogenic proteins upregulating Hox genes, which are vital to blood cell development. Patients harboring fusion of the MLL gene suffer from aggressive leukemias and respond poorly to available therapies. All of the oncogenic fusion proteins have a preserved N-terminal fragment of MLL that has been identified to interact with menin. It has been recently discovered that association with menin is critical to the leukemogenic activity of the MLL fusion oncoproteins. Selective targeting of the menin-MLL interaction could provide an attractive therapeutic approach to develop novel drugs for MLL-related leukemias. Small molecules blocking the menin-MLL interaction should reverse the oncogenic potential of MLL fusion proteins. We have developed and optimized a fluorescence polarization-based assay for the identification of Menin-MLL inhibitors. The assay was run employing two different MLL-derived peptides. The present assay uses a 12 amino acid peptide labeled with fluorescein at its N-terminus. This peptide consists of the menin high affinity binding motif from MLL and is potently bound by menin. Another peptide with a mutated sequence, labeled with Texas Red, was used in parallel as a less stringent screen for inhibitors.
The Menin protein, the MLL-wild type (w.t.) derived peptide (N-terminal 12 amino acids), the MLL-derived peptide labeled with Texas Red and the MLL-w.t. peptide labeled with Fluorescein were kindly supplied by laboratory of Dr. Jolanta Grembecka, University of Virginia. All protein and peptide solutions were stored in single use aliquots at -80C. The Eu3+ Cyrptate-conjugated mouse monoclonal antibody anti-6 Histidine (Eu3+-AB) and the Streptavidin-XL665 conjugate (XL665) were purchased from Cisbio International (Bedford, MA). All antibody and XL665 conjugate solution stocks were stored in single use aliquots at -20C. The Buffer components for all assays were purchased from Sigma-Aldrich (St. Louis, MO) and Invitrogen (Carlsbad, CA). FP Assay Reagents: 1. FP reaction buffer: 50 mM Tris-HCl pH 7.5, 50 mM NaCl, 1mM DTT. Before use, 0.05% BSA is added. 2. Menin protein, MLL-w.t. labeled with fluorescein, MLL-mutant peptide labeled with texas red. Stored in singe use aliquots at -80C. 3. MLL-w.t. unlabeled peptide as positive control: 10 uM final in FP buffer. FP Assay Procedure: 1. Prepare Menin at 200 nM, MLL-w.t.-fluorescein at 25 nM, and MLL-mutant-texas red at 50 nM mixture in FP buffer. 2. Prepare Menin at 200 nM, MLL-w.t.-fluorescein at 25 nM, MLL-mutant-texas red at 50 nM, and 10 uM MLL-w.t. unlabeled mixture in FP buffer. 3. Prepare MLL-w.t.-fluorescein at 25 nM and MLL-mutant-texas red at 50 nM mixture in FP buffer. 3. Dispense 4 ul per well of reagent in step 1 in columns 2, 4 - 48 in a black 1536 well plate, dispense 4 ul per well of reagents from steps 2 and 3 in columns 1 and 3 respectively. Incubate plate at ambient for 15 minutes. 4. Transfer 23 nl per well of compound to plate and incubate at ambient for 1 hr. 5. Read fluorescence polarization for each label using the PerkinElmer Envision. Envision protocol for fluorescein: FITC FP Dual Enh Mirror, Excitation filter 480, Emission filter (1) P-pol 535, Emission filter (2) S-pol 535 Envision protocol for texas red: FP Dual Enh Mirror, Excitation filter 555, Emission filter (1) P-pol 632, Emission filter (2) S-pol 632

| SMILES | FP activity change |
| --- | --- |
| Cc1ccc(-c2noc(C3CCCN(C(=O)c4cccc(Cl)c4)C3)n2)o1 (stereo not drawn) | -0.951% (inactive) |
| CS(=O)(=O)N1CCc2nc(-c3ccccc3)sc2C1 | 2.34% (inactive) |
| Cc1cc(C)c(NC(=O)CN2CCCCCC2)c(C)c1 | -5.8% (inactive) |
| COc1ccccc1-c1sc2ccccc2c1-c1ccc(C(C)=O)cc1 | -1.43% (inactive) |
| CCCC(C(=O)NC1CCCC1)N(C(=O)Cn1nnc(-c2ccc(C)o2)n1)c1cccc(O)c1 (stereo not drawn) | -0.769% (inactive) |
| Cc1ccc(CSc2nsc(C)c2C#N)cc1 | 7.64% (inactive) |
| Cn1cc(S(=O)(=O)Nc2ccc(Cl)cc2Cl)c(=O)n(C)c1=O | -8.92% (inactive) |
| CCc1ccc(C(=O)NN=C2CCCCCC2)s1 | 1.51% (inactive) |
| CCOc1ccccc1N1C(=O)CC(Sc2nccc(C)n2)C1=O (stereo not drawn) | -0.762% (inactive) |
| COc1cccc(-c2noc(C3CCCN(C(=O)c4ccc(F)cc4)C3)n2)c1 (stereo not drawn) | -1.5% (inactive) |
| O=S(=O)(Cc1cc(Cl)nc(-c2cccnc2)n1)c1ccccc1 | 0.869% (inactive) |
| Cc1noc(C)c1-c1ccc2ncnc(NCc3ccc4[nH]ccc4c3)c2c1 | -0.0639% (inactive) |
| CCN(CC(=O)NCC(=O)Nc1cccc(C)c1C)Cc1ccccc1 | 3.07% (inactive) |
| CCCSc1nc2sc3c(c2c(=O)n1-c1ccc(OC)cc1)CCN(C)C3 | 13% (inactive) |
| COc1ccccc1-c1cnn2c(N3CCOCC3)cc(C)nc12 | 37.1% (inactive) |
| CCC1CCCCN1C(=O)CSc1nc2c(c(=O)n1C)SC(C)C2 (stereo not drawn) | -0.813% (inactive) |
| C=CCNC(=S)/N=c1/ccccn1Cc1ccccc1 | -0.235% (inactive) |
| COc1cc2ccccc2cc1C(=O)N(CCN(C)C)c1nc2c(F)cccc2s1 | -2.7% (inactive) |
| CC1CN(C(=O)CCC(=O)NC2CCN(Cc3ccccc3)CC2)c2ccccc2O1 (stereo not drawn) | 0.0632% (inactive) |
| COc1ccc(CC(=O)N/N=C/c2cc([N+](=O)[O-])cc(Br)c2O)cc1 | 19.4% (inactive) |
| O=C(Nc1ccccc1)c1ccc2c(c1)OCCCO2 | -0.0609% (inactive) |
| Cc1ccc(NC(=O)NC(=O)c2ccccc2)cc1F | -0.471% (inactive) |
| COc1ccccc1CN1CCCC(N2CCN(c3ccc(F)cc3)CC2)C1 (stereo not drawn) | -0.994% (inactive) |
| Cc1[nH]c(C)c(S(=O)(=O)N2CCN(c3cccc(C(F)(F)F)c3)CC2)c1C(=O)N1CCCCC1 | -4.51% (inactive) |

| SMILES | FP activity change |
| --- | --- |
| COc1cccc(N(C(=O)c2snc(C(N)=O)c2N)C(C(=O)NCC2CCCO2)c2c[nH]c3ccccc23)c1 (stereo not drawn) | 6.5% (inactive) |
| COc1ccccc1OCCOc1ccc(/C=C2\C(=N)N3N=C(C)SC3=NC2=O)cc1 | -0.066% (inactive) |
| C=C1CCN(Cc2ccc(OC)cc2)S(=O)(=O)c2ccccc21 | -1.07% (inactive) |
| CC1Sc2ccc(S(=O)(=O)CCC(=O)NCc3ccccc3Cl)cc2NC1=O (stereo not drawn) | -0.854% (inactive) |
| CC(O)c1ccc(OCCN(C)c2ccccn2)cc1 (stereo not drawn) | 0.254% (inactive) |
| CC(O)COc1ccccc1 (stereo not drawn) | -1.98% (inactive) |
| CN(CC(=O)Nc1ccc(F)cc1)C(=O)c1ccc(-c2ccc(Cl)cc2)o1 | 0.512% (inactive) |
| CC(C)[C@@H]1COC(c2cccc(C3=N[C@H](C(C)C)CO3)c2)=N1 | 1.68% (inactive) |
| COc1ccc(OCc2cc(C(=O)N3CCCC3)no2)c2ccccc12 | -0.316% (inactive) |
| c1cnc(N2CCN(c3ccc4ccccc4n3)CC2)nc1 | -2.01% (inactive) |
| Cc1cc(=O)n2[nH]c(-c3cccc(Cl)c3)cc2n1 | -4.41% (inactive) |
| CCCCCC(O)(CCN1CCCCC1)c1ccccc1 (stereo not drawn) | -1.88% (inactive) |
| Cc1cc(C)cc(OCC(=O)NC(C)c2ccccc2)c1 (stereo not drawn) | 6.39% (inactive) |
| O=c1[nH]cccc1-c1nc2ccccc2n1Cc1ccc(Cl)cc1 | -1.47% (inactive) |
| CCCc1cc(=O)n2[nH]c(C)c(-c3ccc(Cl)cc3)c2n1 | -3.54% (inactive) |
| O=C1CCN(CCc2ccccc2)CCN1CCOc1ccccc1 | -5.61% (inactive) |
| Cc1cc(C)c(C#N)c(Nc2cccc(Br)c2)n1 | -1.91% (inactive) |
| O=C(NCCS(=O)(=O)N1CCN(c2ccccc2F)CC1)c1ccc(Br)o1 | -2.26% (inactive) |
| CCc1ccccc1OCC(=O)Nc1ccc2c(c1)OCCO2 | -1.07% (inactive) |
| Oc1ccc(C2Nc3cccc4cccc(c34)N2)cc1 | 1.81% (inactive) |
| Cc1ccc(-c2csc(NC3OC(=O)c4ccccc43)n2)cc1 (stereo not drawn) | 0.604% (inactive) |
| Cc1n[nH]c(=O)c2c1nnn2Cc1ccc(F)cc1 | 1.28% (inactive) |
| COc1ccc(NC(=O)C/C(C)=N/NC(=O)c2cnccn2)cc1Cl | -0.652% (inactive) |
| CS(=O)(=O)N1CCN(C(=O)CSc2ccccc2)CC1 | 0.441% (inactive) |

| SMILES | FP activity change |
| --- | --- |
| COc1ccc2c(c1)c(C(=O)N/N=C/c1cccs1)c(C)n2C | -1.26% (inactive) |
| CC(C)OC(=O)c1ccc(COc2ccc3ccc(=O)oc3c2)o1 | 0.0912% (inactive) |
| CNC(=O)c1sc(Nc2ccc(OCc3ccccc3)cc2)nc1C | -0.434% (inactive) |
| Cc1cccc(C)c1NC(=S)N1CCCCCC1 | 10.5% (inactive) |
| Cc1ccc(O)c(CNc2nc3ccccc3[nH]2)c1 | 0.249% (inactive) |
| COCCNC(=O)c1ccc2nc(Cc3ccc(OC)c(OC)c3)oc2c1 | 0.18% (inactive) |
| CCCc1cc(=O)[nH]c(SCC(=O)N2C(C)CCCC2C)n1 (stereo not drawn) | 1.47% (inactive) |
| COc1cc(CNCc2ccc(OC)c3ccccc23)cc(OC)c1OC | -0.733% (inactive) |
| Cc1ccc2oc(C(=O)N3CCN(C)C[C@@H]3C(C)C)c(C)c2c1 | -0.0815% (inactive) |
| O=C(Nc1cccc(C(F)(F)F)c1)c1cc(Br)cc(Br)c1O | -4.54% (inactive) |
| CC(C)(C)c1ccc(SCCc2ccncc2)cc1 | -0.793% (inactive) |
| COc1ccc(C(C(=O)NC(C)(C)C)N(Cc2ccc(F)cc2)C(=O)CCC(=O)Nc2cc(C)on2)cc1 (stereo not drawn) | 5.96% (inactive) |
| CCOC(=O)c1ccc(NC(=O)Cc2cccs2)cc1 | 3.73% (inactive) |
| CCOc1ccc(N/C=C/C(=O)c2ccccc2)cc1 | -1.74% (inactive) |
| COc1ccc(N2CCN(S(=O)(=O)CCNC(=O)C34CC5CC(CC(C5)C3)C4)CC2)cc1 | -5.62% (inactive) |
| COc1ccc(/C=N/OCc2ccccc2C#N)c(OC)c1 | -2.05% (inactive) |
| CCn1c(SCC(=O)NC2CC2)nnc1-c1ccccc1OC | 0.14% (inactive) |
| COc1cc2ccccc2cc1C(=O)Nc1ccccc1C | -3.04% (inactive) |
| CSCCNC(=O)c1ccc2nc(Cc3ccccc3F)oc2c1 | 2.14% (inactive) |
| CC(c1ccccn1)N(C)C(=O)c1ccc2nc(Cc3cccc(Cl)c3)oc2c1 (stereo not drawn) | 1.12% (inactive) |
| CCCOc1ccc(/C=N/NC(=O)C2CC2)c(OCCC)c1 | -5.37% (inactive) |
| O=C(CN1CCc2cc3c(cc2C1)OCCCO3)Nc1ccccc1 | 1.44% (inactive) |
| CCn1cc(/C=C(\NC(=O)c2cc(OC)c(OC)c(OC)c2)C(=O)N2CCN(C)CC2)c2ccccc21 | 0.178% (inactive) |
| COc1cccc(NC(=O)C2CCCN(c3ncnc4c3nc3n4CCCCC3)C2)c1 (stereo not drawn) | 0.562% (inactive) |

| SMILES | FP activity change |
| --- | --- |
| CCCc1ccc(OCCNC(=O)c2ccccc2Br)cc1 | -4.26% (inactive) |
| O=S(=O)(NCc1ccc(Cl)cc1Cl)c1cccs1 | -3.15% (inactive) |
| CC(CN1CCCCC1)c1ccccc1 (stereo not drawn) | 4.36% (inactive) |
| COc1ccc(/C(C)=N\NC(=O)c2ccc(-c3ccccc3)cc2)c(F)c1 | -4.21% (inactive) |
| Cc1ccccc1NC(=O)CSc1nc2ccc(Nc3nc(N4CCOCC4)nc(N4CCOCC4)n3)cc2s1 | 1.23% (inactive) |
| CCOC(=O)Nc1ccc2c(c1)N(C(=O)CCCl)c1ccccc1[S@]2=O | -0.773% (inactive) |
| CSc1nccc(NC(=O)c2ccc(C(C)(C)C)cc2)n1 | -1.11% (inactive) |
| O=C(c1cc(COc2cccc(C(F)(F)F)c2)on1)N1CCSCC1 | 1.74% (inactive) |
| Oc1ccccc1-c1cc(-c2ccc(Cl)cc2)n[nH]1 | -1.42% (inactive) |
| CC1CCC2CCCCC2N1C(=O)c1cc([N+](=O)[O-])cc([N+](=O)[O-])c1 (stereo not drawn) | 1.44% (inactive) |
| Cc1ccc(C(=O)Nc2nnc(C3=COCCO3)o2)cc1C | -0.415% (inactive) |
| N#C[C@]1(S(=O)(=O)c2ccccc2)C[C@@H]2ON=C(c3cccc(Br)c3)[C@@H]2C1 | 6.98% (inactive) |
| O=C(N/N=C/c1cccc(OCc2ccccc2)c1)c1ccc(Br)o1 | 2.42% (inactive) |
| N#CC(C#N)=CN=c1ccn(Cc2ccc(Cl)cc2Cl)cc1 | -5.78% (inactive) |
| FC(F)(F)C1CCCN(c2nsc3ccccc23)C1 (stereo not drawn) | -1.66% (inactive) |
| N=c1oc2ccccc2cc1C(=O)NCc1ccccc1 | 15.1% (inactive) |
| COCCCNc1nc2c(-c3cccc(C)c3)nnn2c2ccc(Cl)cc12 | -4.76% (inactive) |
| O=C(NCCNc1ccccc1[N+](=O)[O-])c1ccccc1F | -2.51% (inactive) |
| N#CCc1ccc(NC(=O)c2ccccc2C(=O)Nc2ccc(CC#N)cc2)cc1 | -1.6% (inactive) |
| CCn1cc(CN2CCC(C(=O)Nc3cccc(-c4cccc(Cl)c4)c3)CC2)c(C)n1 | -0.667% (inactive) |
| Cc1ccc(CCNC(=O)c2ccc3nc4ccccc4c(=O)n3c2)cc1 | -0.476% (inactive) |
